For 9 molecules, inhibition results are on record in PubChem BioAssay AID2153 (The Scripps Research Institute Molecular Screening Center, 2009).

Molecules are shown by their SMILES. In all, about 2,400 compounds went through this assay and about 2,000 (83%) were called active. So high a share suggests a set chosen from earlier hits. These entries were drawn from the full list. Values without a mark were called inactive.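 Rule for the calls: active = inhibition above the solvent-only control well mean plus 3 SD, limit set per screening run (cut at about 23% in these data); inactive = the rest.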

The target in the assay is Guanyl-specific ribonuclease T1 (Aspergillus oryzae (strain ATCC 42149 / RIB 40)) (UniProt P00651). Nature of the assay: RNase T1 inhibitors, counter-screen for TPT1 inhibitor project, biochemical, fluorescence polarization (AID 2153).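 Note: plate controls were DMSO wells with enzyme for no effect and wells without RNase T1 for full effect; inhibitors block cleavage so intact labeled substrate keeps polarization high.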 The note with it: RNase T1 cleavage, 1536-well, at 5 µM, stronger effect = higher value. For orientation: The purpose of a counterscreen is to sort out artefacts and off-target activity.
Guanyl-specific ribonuclease T1 (Aspergillus oryzae (strain ATCC 42149 / RIB 40)), sequence (P00651 whole entry, looked up): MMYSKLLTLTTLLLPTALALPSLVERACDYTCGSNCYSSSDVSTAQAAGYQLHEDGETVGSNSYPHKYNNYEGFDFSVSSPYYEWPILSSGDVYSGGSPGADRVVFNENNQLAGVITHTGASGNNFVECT
A word on the inhibition: it is the drop in the measured response relative to a control, in per cent. On to `COc1ccc(N2C(=O)/C(=C/c3ccco3)C(=O)NC2=S)cc1`, for which the inhibition is 24.8% (active).

For `O=C1NC(=O)N(Cc2ccco2)C(=O)/C1=C\c1cccn1CCOc1ccccc1`, the inhibition was 11.7%.

As to `CC(C)n1c(=O)c(C=Nc2ccc(Br)cc2)c(O)n(Cc2ccco2)c1=O`, the inhibition was 28.4% (active).

As to `CC/C(=N\NC(=O)c1ccccc1O)c1c(O)n(Cc2ccccc2)c(=O)[nH]c1=O`, the inhibition is 35.2% (active).

With `O=C1CC(=O)N(Cc2ccccc2)C(=O)N1CCCCCCN1C(=O)CC(=O)N(Cc2ccccc2)C1=O`, the inhibition was 34.1% (active).

As to `COc1ccccc1N=Nc1c(O)[nH]c(=S)[nH]c1=O`, the inhibition was 77.7% (active).

For `CCCCC(=O)N/N=C/c1c(O)n(CC)c(=S)n(CC)c1=O`, the inhibition was 110% (active).

Take `CCN1C(=O)C(=Cc2c(C)n(CC(=O)NCC3CCCO3)c3ccccc23)C(=O)N(CC)C1=S` (centres undefined): the inhibition is 26.4% (active).

For the molecule `O=C1NC(=O)N(Cc2ccco2)C(=O)/C1=C\c1ccc(-c2ccc(F)cc2)o1`, the inhibition is 20.3%.
